The structures appear in SMILES notation. Inconclusive results are not listed. Where a call stands in place of a potency, no number is given. Active and inactive are the calls of the source. The call rests on the fitted dose curve; in most records, active means well fitted activation curve with a large enough effect in the repeat runs; inconclusive means weak or mixed curves; inactive means flat fitted curve, though single readings scatter.
Potency means the concentration at half of the fitted maximal effect.

The assay is described as follows: A CellTox Green Cytotoxicity Assay to monitor cytotoxicity in HEK293 cells - 16 hour (AID 1224888). Further: nearly all actives have a fitted effect of over 35% in size. Conditions: CellTox Green fluorescence; series mostly up to 76.8 µM. The method in brief:
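Homogeneous no-lysis format: HEK293 cell suspension mixed with CellTox Green reagent, seeded, incubated 5 h at 37 C/5% CO2, then dosed by pintool with compound in DMSO.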
With `CC(C)(C)C(=O)OCOC(=O)[C@@H]1N2C(=O)[C@@H](NC(=O)[C@H](N)c3ccccc3)[C@H]2SC1(C)C`, the Potency entry was “inactive”. As for `CC(C)(C)c1ccc(C(=O)O)cc1`, the Potency result is “inactive”. The value for `CCCCCCCC[P+](CCCCCCCC)(CCCCCCCC)CCCCCCCC` was 10.9 µM (active). On to `C[C@H](CCC(=O)O)[C@H]1CC[C@H]2[C@@H]3CC[C@@H]4C[C@H](O)CC[C@]4(C)[C@H]3CC[C@]12C`, for which the Potency entry is “inactive”. As for `CC(C)c1ccc2c(c1)CC[C@H]1[C@](C)(CN)CCC[C@]21C`, the figure is 24.5 µM (active); as for `O=C(O)c1ccc(Cl)c(Cl)c1`, “inactive”.

Regarding `COc1cccc(N)c1`, the Potency result was “inactive”. Consider `CCCCCCCC/C=C/CCCCCCCC1=NCCN1CCO`, for which the Potency was 34.7 µM (active). Consider `Cc1cc(O)c2ccccc2c1O`, for which the Potency is 9.52 µM (active). For the molecule `O=C1C=CC(=O)N1c1ccc(Cc2ccc(N3C(=O)C=CC3=O)cc2)cc1`, the Potency is 49 µM (active).

With `CCCCCCCC/C=C\CCCCCCCCOCCO`, the Potency result is “inactive”. As for `Cc1cc(O)c(C(C)(C)C)cc1Sc1cc(C(C)(C)C)c(O)cc1C`, the entry is “inactive”. The value for `NNC(=O)c1cccc(C(=O)NN)c1` was “inactive”; that for `CCCCCCCCNC(C)C(O)c1ccc(SC(C)C)cc1` (configuration not stated) was 19 µM (active); that for `CN(C)[C@@H]1C(=O)C(C(N)=O)=C(O)[C@@]2(O)C(=O)C3=C(O)c4c(O)ccc(Cl)c4[C@@H](O)[C@H]3C[C@@H]12` was “inactive”.

For the molecule `CC(=O)N1CCN(c2ccc(OC[C@H]3CO[C@](Cn4ccnc4)(c4ccc(Cl)cc4Cl)O3)cc2)CC1`, the Potency is 49 µM (active). The value for `COc1ccc(C(=O)/C(Br)=C\C(=O)O)cc1` was “inactive”.

The record behind these values is PubChem BioAssay (Tox21).
